Experimental findings from the antibiotic and cytotoxicity screens of Wong et al. (2023) are described below.

Among all 39,000 compounds or so, about 3,300 (8.5%) were called active. The sample as a whole holds a higher share of actives than the screen did.

The subject of this assay is HepG2. The experiment in a line: cytotoxicity call (relative viability < 0.9). The conditions noted are these: 10 µM.
For the compound `Cc1ccc(S(=O)(=O)Nc2ccc3c(c2)C(=O)N([C@@H](C)CO)C[C@H](C)[C@H](CN(C)Cc2ccc(C(F)(F)F)cc2)O3)cc1`, the cytotoxicity call is “inactive”.
Then `COC(=O)[C@H](Cc1ccc(-n2cc(-c3ccc(C(=O)NO)cc3)nn2)cc1)N1CC2=C[C@H]([C@@H](O)Cc3ccccc3)n3c(=O)n(C)c(=O)n3[C@@H]2[C@@H](C2CC2)O1`, with “inactive”; and `Cc1noc(C)c1S(=O)(=O)N(C)C[C@@H]1Oc2ccc(NS(=O)(=O)c3cn(C)cn3)cc2CC(=O)N([C@H](C)CO)C[C@@H]1C`, with “inactive”.
Then `COc1ccc(CN(C)C[C@@H]2Oc3c(NC(=O)c4cnccn4)cccc3C(=O)N([C@@H](C)CO)C[C@H]2C)cc1`, with “inactive”; and `Cc1noc(C)c1NC(=O)N(C)C[C@@H]1Oc2ccc(NC(=O)c3ccncc3)cc2C(=O)N([C@H](C)CO)C[C@H]1C`, with “inactive”; and `C[C@@H]1CCCCO[C@H](CN(C)C(=O)Nc2cccc3ccccc23)[C@@H](C)CN([C@H](C)CO)C(=O)c2cc(NS(=O)(=O)c3ccccc3)ccc2O1`, with “inactive”.
As for `COc1ccc(S(=O)(=O)Nc2ccc3c(c2)C(=O)N([C@H](C)CO)C[C@H](C)[C@@H](CN(C)Cc2ccc(Cl)c(Cl)c2)O3)cc1`, the cytotoxicity call is “inactive”.
In the case of `CCOC(=O)c1cc(C(=O)OCC)n(C)n1`, the cytotoxicity call is “inactive”.
As to `CC(C)NC(=O)Nc1ccc2c(c1)CC(=O)N([C@H](C)CO)C[C@H](C)[C@H](CN(C)Cc1ccc(-c3ccccc3)cc1)O2`, the cytotoxicity call is “inactive”.
Then `COc1cccc(-c2cn(CC[C@@H]3CC[C@H](NC(=O)CN(C)C)[C@H](CO)O3)nn2)c1`, with “inactive”; and `COCC(=O)Nc1ccc2c(c1)OC[C@@H](C)N(C(=O)CN1CCOCC1)C[C@@H](C)[C@H](OC)CN(C)C2=O`, with “inactive”; and `O=C1CCC(C(=O)O)CC1`, with “inactive”.
For the compound `C[C@H]1CN([C@@H](C)CO)C(=O)c2cc(C#CCN(C)C)cnc2O[C@H]1CN(C)S(=O)(=O)c1ccccc1`, the cytotoxicity call is “inactive”.
Then `CCS(=O)(=O)N1C[C@]2(CN(C2)S(=O)(=O)c2cn(cn2)C)c2c(n(c3cc(ccc23)OC)C)[C@H]1CO`, with “inactive”.
With `CN1C=C(C(=O)OCCS(C)(=O)=O)C(C(=O)OCCS(C)(=O)=O)=CC(CCCO)=C[C@@H]1C1CC1`, the cytotoxicity call was “inactive”.
In the case of `C[C@@H]1CN([C@H](C)CO)C(=O)c2c(c3ccccc3n2C)-c2ccccc2CO[C@H]1CN(C)C(=O)Nc1cccc(Cl)c1Cl` it was “inactive”; in that of `C[C@H](CO)N1C[C@H](C)[C@@H](CN(C)Cc2ccccc2)OCCCC[C@H](C)Oc2ccc(NC(=O)Nc3ccc(C(F)(F)F)cc3)cc2C1=O`, “active”; in that of `Cc1noc(C)c1S(=O)(=O)Nc1cccc2c1O[C@@H](CN(C)S(=O)(=O)c1ccc(Cl)cc1)[C@@H](C)CN([C@@H](C)CO)C2=O`, “inactive”.
Then `C[C@H](CO)N1C[C@H](C)[C@@H](CN(C)C)OCCCC[C@H](C)Oc2ccc(NC(=O)Nc3ccc(C(F)(F)F)cc3)cc2C1=O`, with “inactive”.
`CC(C)NC(=O)N(C)C[C@H]1Oc2ccc(NC(=O)Nc3ccc4c(c3)OCO4)cc2CC(=O)N([C@H](C)CO)C[C@H]1C`: the cytotoxicity call is “inactive”.
Then `Cc1noc(C)c1NC(=O)N(C)C[C@H]1Oc2c(NS(=O)(=O)c3cn(C)cn3)cccc2C(=O)N([C@@H](C)CO)C[C@@H]1C`, with “inactive”; and `C[C@H]1CN([C@@H](C)CO)C(=O)c2cc(C#CC3(O)CCCC3)cnc2O[C@H]1CN(C)S(=O)(=O)c1cccc(F)c1`, with “inactive”; and `CNC[C@@H]1OCCCC[C@@H](C)Oc2ccc(NC(=O)c3ccncc3)cc2C(=O)N([C@H](C)CO)C[C@@H]1C`, with “inactive”.
Then `C[C@H](CO)N1C[C@H](C)[C@H](CN(C)C(=O)CN(C)C)Oc2cc(-c3ccc(C#N)cc3)ccc2S1(=O)=O`, with “inactive”; and `CCCNC(=O)C[C@@H]1CC[C@@H]2[C@H](COc3ccc(NC(=O)c4ccc5c(c4)OCO5)cc3C(=O)N2C)O1`, with “inactive”; and `C[C@H]1CN([C@@H](C)CO)C(=O)CCCn2cc(nn2)CO[C@@H]1CN(C)S(=O)(=O)c1ccc2ccccc2c1`, with “inactive”.
In the case of `COc1ccc(CN(C)C[C@H]2OCCCC[C@@H](C)Oc3ccc(NS(=O)(=O)c4ccc(OC)cc4)cc3C(=O)N([C@@H](C)CO)C[C@H]2C)cc1` it was “inactive”; in that of `C[C@H]1CN([C@@H](C)CO)C(=O)CCCn2cc(nn2)CO[C@@H]1CN(C)C(=O)Nc1cccc2ccccc12`, “inactive”; in that of `C[C@H]1CCCCO[C@H](CN(C)C(=O)Nc2cccc3ccccc23)[C@@H](C)CN([C@@H](C)CO)C(=O)c2cc(NC(=O)CCC(F)(F)F)ccc2O1`, “active”.
For the compound `C[C@@H]1CN([C@H](C)CO)C(=O)Cc2cc(NC(=O)Nc3ccc4c(c3)OCO4)ccc2O[C@H]1CN(C)Cc1ccc(Cl)c(Cl)c1`, the cytotoxicity call is “inactive”.
Then `C[C@@H]1CN([C@@H](C)CO)C(=O)c2cc(NC(=O)Nc3ccc(C(F)(F)F)cc3)ccc2O[C@@H]1CN(C)Cc1ccc(C(=O)Nc2ccccc2N)cc1`, with “active”; and `Cc1noc(C)c1NC(=O)N(C)C[C@@H]1Oc2ccc(NC(=O)Nc3ccc(C(F)(F)F)cc3)cc2CC(=O)N([C@H](C)CO)C[C@H]1C`, with “inactive”; and `COc1cccc(C(=O)Nc2ccc3c(c2)C(=O)N(C)[C@@H]2CC[C@H](CC(=O)NCC(F)(F)F)O[C@@H]2CO3)c1`, with “active”.
Turning to `C[C@@H](O)c1cccc(C(F)(F)F)c1`, the cytotoxicity call was “inactive”.
For `Cc1ccc(S(=O)(=O)Nc2ccc3c(c2)C(=O)N([C@H](C)CO)C[C@H](C)[C@@H](CN(C)Cc2ccc(C(F)(F)F)cc2)OCCCC[C@@H](C)O3)cc1`, the cytotoxicity call was “inactive”.
In the case of `CNC[C@@H]1OCCCC[C@H](C)Oc2ccc(NC(=O)Nc3ccc(C(F)(F)F)cc3)cc2C(=O)N([C@@H](C)CO)C[C@H]1C` it was “inactive”.
Then `COCC(=O)N1C[C@H](C)[C@@H](OC)CN(C)C(=O)c2cc(NC(=O)c3cc(C)on3)ccc2OC[C@H]1C`, with “inactive”.
Then `C[C@@H]1CCCCO[C@H](CN(C)Cc2ccccc2)[C@@H](C)CN([C@@H](C)CO)C(=O)c2cc(NC(=O)Cc3ccccc3)ccc2O1`, with “active”; and `CCNC(=O)N1CCN(CCO)CC1`, with “inactive”.
Consider `C#CCN1[C@H](/C=C/C2CC2)[C@H](Cc2ccccc2)OC(=O)[C@@H]1Cc1ccc(-n2cc(COc3ccccc3/C=C(C)/C=C/C(=O)NO)nn2)cc1`, for which the cytotoxicity call is “active”.
Then `COc1ccc(NC(=O)Nc2ccc3c(c2)CC(=O)N([C@H](C)CO)C[C@H](C)[C@H](CN(C)C(=O)Nc2ccc(C(F)(F)F)cc2)O3)cc1`, with “inactive”; and `COc1cc(C=CC(=O)C=C(O)C=Cc2ccc(O)c(OC)c2)ccc1O`, with “active”.
Then `Cc1noc(C)c1NC(=O)N(C)C[C@H]1OCCCC[C@@H](C)Oc2ccc(NC(=O)Nc3ccc(C(F)(F)F)cc3)cc2C(=O)N([C@@H](C)CO)C[C@H]1C`, with “inactive”.
Take `C[C@H](CO)N1C[C@H](C)[C@@H](CN(C)C(=O)CN(C)C)Oc2cc(C#Cc3ccccc3)ccc2S1(=O)=O`: the cytotoxicity call was “active”.
In the case of `O=C1OCCC/C=C\[C@H]2O[C@@]34C=CCN(c5ccc6ccccc6c5)C(=O)[C@H]3N(CCCCCO)C(=O)[C@@H]4[C@@H]12` it was “inactive”; in that of `C[C@@H]1CN([C@H](C)CO)C(=O)c2cc(NC(=O)CCC(F)(F)F)ccc2O[C@@H](C)CCCCO[C@H]1CN(C)C(=O)Nc1ccc(C(F)(F)F)cc1`, “inactive”; in that of `C[C@H](CO)N1C[C@H](C)[C@H](CN(C)Cc2ccc(C(F)(F)F)cc2)Oc2ccc(NS(=O)(=O)c3ccc(Cl)cc3)cc2CC1=O`, “active”.
In the case of `O=C(NO)c1ccc(C(=O)N/N=C/[C@H](O)[C@H](O)[C@@H](O)[C@@H](O)CO)cc1` it was “inactive”; in that of `Cc1ccc(S(=O)(=O)N(C)C[C@H]2OCCCC[C@H](C)Oc3ccc(NC(=O)NC4CCCCC4)cc3C(=O)N([C@@H](C)CO)C[C@H]2C)cc1`, “inactive”.
Then `C[C@H]1CCCCO[C@H](CN(C)Cc2ccncc2)[C@@H](C)CN([C@@H](C)CO)C(=O)c2cc(NC(=O)Nc3cccc4ccccc34)ccc2O1`, with “inactive”; and `Cc1ccc2nc(CN)cn2c1`, with “inactive”.
As to `COc1cccc(NC(=O)N(C)C[C@@H]2OCc3ccccc3-c3c(n(C)c4ccccc34)C(=O)N([C@@H](C)CO)C[C@@H]2C)c1`, the cytotoxicity call was “inactive”.
In the case of `C[C@@H]1CN([C@@H](C)CO)C(=O)c2cc(NC(=O)CCN3CCOCC3)ccc2O[C@@H]1CN(C)S(=O)(=O)c1ccccc1` it was “inactive”; in that of `CC1(C)[C@H]2C[C@@H](O[C@H]3O[C@@H](CO)[C@@H](O)[C@@H](O)[C@@H]3O)[C@@]1(C)C[C@@H]2O`, “inactive”.
In the case of `CC(C)NC(=O)Nc1ccc2c(c1)CC(=O)N([C@H](C)CO)C[C@H](C)[C@@H](CN(C)S(=O)(=O)c1ccc(Cl)cc1)O2` it was “inactive”; in that of `C[C@H](CO)N1C[C@H](C)[C@@H](CN(C)C(=O)NC2CCCCC2)Oc2ccc(NC(=O)Nc3cccc4ccccc34)cc2C1=O`, “inactive”; in that of `CS(=O)(=O)N1C[C@H](O)COC[C@@H]2O[C@@H](CC(=O)NCc3ccccc3)CC[C@H]21`, “inactive”.
Then `C[C@@H]1CCCCO[C@@H](CN(C)C(=O)Nc2ccc(C(F)(F)F)cc2)[C@H](C)CN([C@@H](C)CO)C(=O)c2cc(NS(=O)(=O)c3cccs3)ccc2O1`, with “inactive”; and `Cc1noc(C)c1NC(=O)N(C)C[C@@H]1Oc2c(NS(=O)(=O)c3ccccc3)cccc2C(=O)N([C@@H](C)CO)C[C@H]1C`, with “inactive”; and `Cc1noc(C)c1NC(=O)Nc1ccc2c(c1)C(=O)N([C@@H](C)CO)C[C@H](C)[C@@H](CN(C)S(=O)(=O)c1cccs1)OCCCC[C@H](C)O2`, with “inactive”.
In the case of `COc1ccc(S(=O)(=O)Nc2ccc3c(c2)C(=O)N([C@H](C)CO)C[C@H](C)[C@H](CN(C)S(=O)(=O)c2c(C)noc2C)O3)cc1`, the cytotoxicity call was “inactive”.
Consider `C[C@H](CO)N1C[C@H](C)[C@H](CN(C)C(=O)Nc2ccc(F)cc2)Oc2ccc(NC(=O)CCN3CCOCC3)cc2CC1=O`, for which the cytotoxicity call was “inactive”.
In the case of `C[C@H](CO)N1C[C@H](C)[C@H](CN(C)Cc2ccc(F)cc2)Oc2cc(C#CCN(C)C)ccc2S1(=O)=O` it was “active”; in that of `C[C@@H]1CCCCO[C@H](CN(C)CC2CCCCC2)[C@H](C)CN([C@@H](C)CO)C(=O)c2cc(NC(=O)Nc3cccc4ccccc34)ccc2O1`, “active”; in that of `C[C@@H]1CCCCO[C@@H](CN(C)C(=O)Cc2ccccc2)[C@@H](C)CN([C@H](C)CO)C(=O)c2cc(NS(=O)(=O)c3ccc(F)cc3)ccc2O1`, “inactive”.
For the compound `C[C@@H]1CN([C@H](C)CO)C(=O)Cc2cc(NC(=O)Nc3ccccc3)ccc2O[C@@H]1CN(C)Cc1ccc(-c2ccccc2)cc1`, the cytotoxicity call is “active”.
In the case of `C[C@@H]1CN([C@H](C)CO)C(=O)c2cc(NC(=O)Cn3cnnn3)ccc2O[C@@H]1CN(C)CC1CC1` it was “inactive”; in that of `COc1ccc(S(=O)(=O)N(C)C[C@@H]2Oc3ccc(NS(=O)(=O)c4ccc(F)cc4)cc3CC(=O)N([C@@H](C)CO)C[C@@H]2C)cc1`, “inactive”.
Then `Cc1ccc(S(=O)(=O)N(C)C[C@H]2OCCCC[C@H](C)Oc3ccc(NC(=O)Nc4ccc(C(F)(F)F)cc4)cc3C(=O)N([C@H](C)CO)C[C@@H]2C)cc1`, with “inactive”.
Turning to `C[C@@H]1CCCCO[C@H](CN(C)C(=O)Nc2ccccc2)[C@H](C)CN([C@@H](C)CO)C(=O)c2cc(NC(=O)Nc3ccc(C(F)(F)F)cc3)ccc2O1`, the cytotoxicity call was “inactive”.
In the case of `C[C@@H]1CN([C@@H](C)CO)S(=O)(=O)c2ccc(C#CCC3CCCC3)cc2O[C@@H]1CN(C)C(=O)CN(C)C` it was “active”; in that of `C=C[C@@H]1C[C@]1(NC(=O)[C@@H]1C[C@@H]2CN1C(=O)[C@H](C(C)(C)C)NC(=O)O[C@@H]1C[C@H]1CCCCCc1nc3ccc(OC)cc3nc1O2)C(=O)NS(=O)(=O)C1CC1`, “inactive”; in that of `C[C@@H]1CN([C@H](C)CO)C(=O)Cc2cc(NC(=O)C3CC3)ccc2O[C@@H]1CN(C)S(=O)(=O)c1ccc(Cl)cc1`, “inactive”.
Then `C[C@@H]1CN([C@@H](C)CO)C(=O)c2cccc(NC(=O)Nc3ccc(F)cc3)c2O[C@H]1CN(C)C(=O)Nc1ccc(C(F)(F)F)cc1`, with “inactive”.
